Source: PubChem BioAssay
Shown are actives, neighbours in structure and some others; about 1.6% of the full set was active somewhere.
eIF4E 4G PPI: blocks eIF4E binding to eIF4G | P63073+Q04637 | TR-FRET eIF4E-eIF4GI(517-606) binding, 2 h | inhibition, % at 21.7 µM | 220,000 tested, 0.37% active;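 active = inhibition above about 30%, limit read from the data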;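 note: 0% = full FRET control wells and 100% = background wells lacking eIF4GI fragment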
PABP FP inh: PABP-poly(A) binding inhibition | inhibition, % at 35 µM | AID 2014 | 290,000 tested, 1% active | P11940 | PABP-poly(A) RNA binding, fluorescence polarization;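 note: calls also rest on retests at 20 µM and on dose response follow-up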
eIF4H FP inh: inhibitors of RNA binding by human eIF4H; Q15056; eIF4H fluorescence polarization binding assay; inhibition, % at 35 µM; 290,000 tested, 0.94% active;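 note: calls also rest on retests at 20 µM and on dose response follow-up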
PERK inhibitor: inhibitors of human PERK kinase; Q9NZJ5; CHO PERK-DD fusion, SEAP luminescence translation reporter; inhibition, % at 5.6 µM; 220,000 tested, 0.17% active; AID 1416;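 active = inhibition above the mean inhibition of all tested compounds plus 3 SD, set separately per screening campaign, cut at about 2.9% in these data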;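 note: PERK kinase domain activated by AP20187 dimerizer at 100 nM; 0% = DMSO with dimerizer and 100% = rapamycin at 8.4 µM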
PABP1 MLLE inh: blocks PAM2 peptide binding to the PABP1 MLLE domain | P11940 | GST-MLLE / FITC-PAM2 fluorescence polarization | inhibition, % at 20 µM | 360,000 tested, 0.36% active | AID 588489; in the data active = inhibition above about 35%, passing the limit was not always enough;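 note: plate controls were DMSO wells with GST-MLLE for no effect and wells lacking GST-MLLE protein for full effect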
The depositor's hits bear a star; ? = inconclusive; / = no result shown. Unless noted, the rule behind the calls is not given here.

SMILES | eIF4E 4G PPI | PABP FP inh | eIF4H FP inh | PERK inhibitor | PABP1 MLLE inh
COc1ccccc1N1C(=O)NC(=O)/C(=C/c2ccc([N+](=O)[O-])s2)C1=O | 3.4 | 31.9* | 51.3* | 0.6 | /
COc1ccc(CN2C(=O)NC(=O)/C(=C/c3ccc(OC)c(OC)c3OC)C2=O)cc1 | 2.0 | 48.1 | 68.6* | 1.4 | -0.5
O=C1NC(=O)N(c2ccccc2)C(=O)/C1=C\c1ccc([N+](=O)[O-])s1 | 3.0 | ? | ? | -0.4 | /
COc1ccc(/C=C2/C(=O)NC(=O)N(C3CCCCC3)C2=O)cc1CSc1ccccn1 | -1.1 | 14.7 | 9.4 | 0.4 | /
CC[C@@]1(O)C(=O)OCc2c1cc1n(c2=O)Cc2cc3c(NC(=O)CN)cccc3nc2-1 | 5.4 | 20.6 | 32.2 | 0.9 | -11.8
Cc1ccc(CC(=O)N2CCN(C)CC2)cc1 | / | 1.6 | -6.4 | / | -1.4
